Fam108B inh – counter-screen for RBBP9 inhibitors: inhibitors of mouse Fam108B. AID 1947. recombinant Fam108B, FP-Rh probe fluorescence polarization. inhibition, % at 9.51 µM. 300,000 compounds, 0.33% hits;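 active = inhibition above the screen mean inhibition plus 3 SD, computed separately per campaign, cut at about 18% in these data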;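 note: inhibitors lower polarization as less probe binds the enzyme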
PME-1 primary – blocks human protein phosphatase methylesterase 1; recombinant PME-1, FP-Rh probe fluorescence polarization; inhibition, % at 5.9 µM; 320,000 compounds, 0.53% hits;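 active = inhibition above the campaign mean of all compounds plus 3 SD, cut at about 26% in these data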;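 note: competitive labeling of PME-1 active site by serine hydrolase directed probe; inhibitors block probe labeling so polarization falls and inhibition rises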
PAD4 inh – inhibitors of human PAD4. recombinant PAD4, RCA probe fluorescence polarization. Q9UM07. 330,000 compounds, 0.41% hits. inhibition, % at 6.36 µM;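 active = percent inhibition above a cutoff equal to the mean of all tested compounds plus 3 SD, cut at about 15% in these data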
GSTO1 inh – GSTO1 inhibition, counter-screen for RBBP9 inhibitors | 300,000 compounds, 1.1% hits | recombinant GSTO1, activity-based probe fluorescence polarization | inhibition, % at 5.96 µM | AID 1974 | P78417;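 active = inhibition above the campaign mean inhibition plus 3 SD, cut at about 35% in these data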
Target sequence (P78417 whole entry, looked up): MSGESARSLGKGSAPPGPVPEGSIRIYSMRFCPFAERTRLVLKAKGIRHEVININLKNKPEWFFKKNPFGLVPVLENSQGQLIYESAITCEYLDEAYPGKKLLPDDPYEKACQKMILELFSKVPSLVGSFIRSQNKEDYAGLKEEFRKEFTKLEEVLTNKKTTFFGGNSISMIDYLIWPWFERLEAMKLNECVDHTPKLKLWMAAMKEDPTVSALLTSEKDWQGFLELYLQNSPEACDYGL
LYPLA1 inh – LYPLA1 (human) inhibition in PME1 counter-screen. inhibition, % at 5.9 µM. recombinant LYPLA1, FP-Rh probe fluorescence polarization. O75608. 320,000 compounds, 0.16% hits;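 active = inhibition above the mean of all tested compounds plus 3 SD, set per campaign, cut at about 14% in these data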;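 note: inhibitors block serine hydrolase probe labeling of LYPLA1 so polarization falls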
LYPLA2 inh – LYPLA2 (human) inhibition in PME1 counter-screen; inhibition, % at 5.9 µM; recombinant LYPLA2, FP-Rh probe fluorescence polarization; 320,000 compounds, 0.38% hits; AID 2177; O95372;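 active = inhibition above the screen-wide mean plus 3 SD, limit set per campaign, cut at about 26% in these data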
Target sequence (O95372 whole entry, looked up): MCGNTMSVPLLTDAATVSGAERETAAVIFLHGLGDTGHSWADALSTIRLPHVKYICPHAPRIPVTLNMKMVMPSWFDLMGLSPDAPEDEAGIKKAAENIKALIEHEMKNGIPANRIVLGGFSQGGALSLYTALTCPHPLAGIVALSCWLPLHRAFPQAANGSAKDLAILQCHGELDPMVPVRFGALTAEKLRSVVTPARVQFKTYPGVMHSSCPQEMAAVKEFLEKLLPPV
GSTO1 inh conf – GSTO1 (human) inhibition, confirmation; shares compounds with GSTO1 inh; recombinant GSTO1, probe fluorescence polarization; inhibition, % at 5.96 µM; 2,400 compounds, 54% hits;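 active = inhibition above the primary screen's cutoff, its mean inhibition plus 3 SD, cut at about 35% in these data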;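 note: loss of polarization as inhibitors block binding of rhodamine sulfonate ester activity probe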
Numbers stand for hits. This is a sample that favours compounds with a hit; in the whole collection about 1.8% have one here.

CN(C)S(=O)(=O)c1cccc(NC(=O)c2ccccc2OCc2ccc(F)cc2)c1 was read as Fam108B inh inactive, PME-1 primary inactive, PAD4 inh inactive, GSTO1 inh inactive, LYPLA1 inh inactive and LYPLA2 inh inactive.
Cc1c(Br)c(O)c(Br)c(O)c1/C=N/n1c(-c2ccccc2)n[nH]c1=S was read as Fam108B inh inactive, PME-1 primary inactive, PAD4 inh inactive, GSTO1 inh 58, LYPLA1 inh inactive, LYPLA2 inh inactive and GSTO1 inh conf 35.
`COc1ccc(NS(=O)(=O)c2ccc3c(c2)oc(=O)n3C)cc1Cl` gave Fam108B inh inactive, PME-1 primary inactive, PAD4 inh inactive, GSTO1 inh 51, LYPLA1 inh inactive, LYPLA2 inh inactive and GSTO1 inh conf 57.
Screening CS(=O)(=O)Nc1ccc(C(=O)NCCSCc2c(F)cccc2Cl)cc1 returned Fam108B inh inactive, PME-1 primary inactive, PAD4 inh inactive, GSTO1 inh inactive, LYPLA1 inh inactive and LYPLA2 inh inactive.
`NC1=NC(=O)/C(=C\c2cc([N+](=O)[O-])ccc2Cl)S1` gave Fam108B inh inactive, PME-1 primary inactive, PAD4 inh inactive, GSTO1 inh 46, LYPLA1 inh inactive, LYPLA2 inh inactive and GSTO1 inh conf inactive.
Screening Cc1ccc(N2C(=O)[C@@H]3C(C(=O)C(c4ccccc4)c4ccccc4)=NN[C@@H]3C2=O)cc1 returned Fam108B inh inactive, PME-1 primary inactive, PAD4 inh inactive, GSTO1 inh inactive, LYPLA1 inh inactive and LYPLA2 inh inactive.
For COc1ccc(C(=O)N2CCc3cc(OC)c(OC)cc3C2)cc1OC the results were Fam108B inh inactive, PME-1 primary inactive, PAD4 inh inactive, GSTO1 inh inactive, LYPLA1 inh inactive and LYPLA2 inh inactive.
O=C1C(c2ccccc2)=[N+]([O-])c2ccccc21 was read as Fam108B inh inactive, PME-1 primary inactive, PAD4 inh inactive, GSTO1 inh 63.9, LYPLA1 inh inactive, LYPLA2 inh inactive and GSTO1 inh conf 48.2.
Screening CCOC(=O)c1sc(N(Cc2ccccc2)C(=O)CCl)nc1C returned Fam108B inh inactive, PME-1 primary inactive, PAD4 inh inactive, GSTO1 inh 84, LYPLA1 inh inactive, LYPLA2 inh inactive and GSTO1 inh conf 92.
COc1ccc(OC)c2c1C(=O)C(Cl)=C(Cl)C2=O was read as Fam108B inh inactive, PME-1 primary inactive, PAD4 inh inactive, GSTO1 inh 58, LYPLA1 inh inactive, LYPLA2 inh inactive and GSTO1 inh conf inactive.
Screening CCOC(=O)c1ccc(N2C(=O)c3n[nH]c(C)c3C2c2ccc(OC)cc2)cc1 (configuration not stated) returned Fam108B inh inactive, PME-1 primary inactive, PAD4 inh inactive, GSTO1 inh inactive, LYPLA1 inh inactive and LYPLA2 inh inactive.
For Cc1ccc(N=Cc2cccc(O)c2O)c(C)c1 the results were Fam108B inh inactive, PME-1 primary inactive, PAD4 inh inactive, GSTO1 inh 85, LYPLA1 inh inactive, LYPLA2 inh inactive and GSTO1 inh conf inactive.
For O=C1CCCC(O)=C1C=Nc1ccc(O)cc1 the results were Fam108B inh inactive, PME-1 primary inactive, PAD4 inh inactive, GSTO1 inh 60, LYPLA1 inh inactive, LYPLA2 inh inactive and GSTO1 inh conf inactive.
O=C(NN1C(=O)c2ccccc2NC1c1ccc([N+](=O)[O-])o1)c1ccccc1 (configuration not stated) was read as Fam108B inh inactive, PME-1 primary inactive, PAD4 inh inactive, GSTO1 inh 44, LYPLA1 inh inactive, LYPLA2 inh inactive and GSTO1 inh conf inactive.
`C=CCn1c(SCC(=O)c2ccc(O)c(O)c2)nnc1-c1ccccc1OC` gave Fam108B inh inactive, PME-1 primary inactive, PAD4 inh inactive, GSTO1 inh 40.9, LYPLA1 inh inactive, LYPLA2 inh inactive and GSTO1 inh conf inactive.
Screening CN(C(=O)c1ccc(NC(=O)Cc2cccc(NC(=O)C3CCCN(C(=O)CCc4ccccc4)C3)c2)cc1)C1CCCC1 (configuration not stated) returned PME-1 primary inactive, PAD4 inh inactive, LYPLA1 inh inactive and LYPLA2 inh inactive.
For CC(C)CC(CO)N1CCN(C(=O)c2cccc(C(F)(F)F)c2)CCC1=O (configuration not stated) the results were Fam108B inh inactive, PME-1 primary inactive, PAD4 inh inactive, GSTO1 inh inactive, LYPLA1 inh inactive and LYPLA2 inh inactive.
`CN(C)CCCNS(=O)(=O)c1ccc(N2CCN(Cc3ccc4c(c3)OCO4)CC2)c([N+](=O)[O-])c1` gave Fam108B inh inactive, PME-1 primary inactive, PAD4 inh inactive, GSTO1 inh inactive, LYPLA1 inh inactive and LYPLA2 inh inactive.
O=[N+]([O-])c1ccc(Cl)c2c1C1C=CCC1C(c1ccccn1)N2 (configuration not stated) was read as Fam108B inh inactive, PME-1 primary inactive, PAD4 inh inactive, GSTO1 inh 39, LYPLA1 inh inactive, LYPLA2 inh inactive and GSTO1 inh conf inactive.
COC(=O)c1ccc(-n2c(C)cc(C(=O)COC(=O)C3=COCCO3)c2C)cc1 was read as PAD4 inh inactive.
For CCOc1cc(N2CCOCC2)c(OCC)cc1NC(=O)c1cnccn1 the results were PAD4 inh inactive.
For Oc1ccc(/C=N/Nc2ccc(Cl)nn2)cc1O the results were Fam108B inh inactive, PME-1 primary inactive, PAD4 inh inactive, GSTO1 inh 59.7, LYPLA1 inh inactive, LYPLA2 inh inactive and GSTO1 inh conf inactive.
For Cc1cccc(-c2nnc(SCCOc3ccc4c(C)cc(=O)oc4c3)o2)c1 the results were Fam108B inh inactive, PME-1 primary inactive, PAD4 inh inactive, GSTO1 inh 40, LYPLA1 inh inactive, LYPLA2 inh inactive and GSTO1 inh conf inactive.
`CC1=NN(c2ccccc2)C(=O)/C1=C\c1cc(C)n(-c2ccccc2)c1C` gave Fam108B inh inactive, PME-1 primary inactive, PAD4 inh inactive, GSTO1 inh inactive, LYPLA1 inh inactive and LYPLA2 inh inactive.
`CCOc1ccc(N=C2NC(=O)S/C2=C\c2ccc(Cl)cc2)cc1` gave Fam108B inh inactive, PME-1 primary inactive, PAD4 inh inactive, GSTO1 inh inactive, LYPLA1 inh inactive and LYPLA2 inh inactive.
`Cc1ccc(C(C)NC(=O)c2cccs2)cc1` (configuration not stated) gave Fam108B inh inactive, PME-1 primary inactive, PAD4 inh inactive, GSTO1 inh inactive, LYPLA1 inh inactive and LYPLA2 inh inactive.
Screening Cn1ncnc1SCc1cn2cccnc2n1 returned Fam108B inh inactive, PME-1 primary inactive, PAD4 inh inactive, GSTO1 inh inactive, LYPLA1 inh inactive and LYPLA2 inh inactive.
For O=c1[nH]c(/C=C/c2ccc(Cl)cc2Cl)c([N+](=O)[O-])c(=O)[nH]1 the results were Fam108B inh inactive, PME-1 primary inactive, PAD4 inh inactive, GSTO1 inh inactive, LYPLA1 inh inactive and LYPLA2 inh inactive.
